# Source: the supplement of paper PMC9492666
# Columns and labels:
# HCC1937 = assay: relative cell viability, compound + erastin, vs DMSO (fraction of DMSO control); higher = less growth inhibition; conditions: 72 h
# MDA-MB-231 = assay: as above; conditions: 72 h
# 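Further: viability read by CCK-8 kit in 96-well plates, part of a combination screen pairing lipid-metabolism-targeting compounds with erastin.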
Structure (SMILES),relative cell viability (HCC1937),relative cell viability (MDA-MB-231)
COc1cc([C@@H]2Oc3c(O)cc([C@H]4Oc5cc(O)cc(O)c5C(=O)[C@@H]4O)cc3[C@H]2CO)ccc1O [Silychristin] + CCOc1ccccc1-n1c(C(C)N2CCN(C(=O)COc3ccc(Cl)cc3)CC2)nc2ccccc2c1=O [erastin],0.584,0.685
CS(=O)(=O)c1ccc(-c2nnc(/C=C/c3nnc(-c4ccc(C#N)cc4)o3)n2-c2ccccc2Cl)nc1 + CCOc1ccccc1-n1c(C(C)N2CCN(C(=O)COc3ccc(Cl)cc3)CC2)nc2ccccc2c1=O [erastin],0.735,0.668
CN(C)c1cccc(-c2c3c(=O)n(-c4ccccc4Cl)[nH]c3cc(=O)n2C)c1 + CCOc1ccccc1-n1c(C(C)N2CCN(C(=O)COc3ccc(Cl)cc3)CC2)nc2ccccc2c1=O [erastin],0.61,1.23
O=C(O)C(=O)Nc1sc2c(c1C(=O)O)CCNC2 + CCOc1ccccc1-n1c(C(C)N2CCN(C(=O)COc3ccc(Cl)cc3)CC2)nc2ccccc2c1=O [erastin],0.755,0.635
Cc1nc2c([nH]1)c(=O)n(C)c(=O)n2Cc1ccco1 [Furafylline] + CCOc1ccccc1-n1c(C(C)N2CCN(C(=O)COc3ccc(Cl)cc3)CC2)nc2ccccc2c1=O [erastin],0.672,0.767
O=C(O)CC[C@H](O)C(=O)O [L-2-Hydroxyglutaric acid disodium] + CCOc1ccccc1-n1c(C(C)N2CCN(C(=O)COc3ccc(Cl)cc3)CC2)nc2ccccc2c1=O [erastin],0.747,0.701
Nc1cccc(S(=O)(=O)N2CCCN(S(=O)(=O)c3ccc4c(c3)OCCO4)CC2)c1 + CCOc1ccccc1-n1c(C(C)N2CCN(C(=O)COc3ccc(Cl)cc3)CC2)nc2ccccc2c1=O [erastin],0.817,0.553
COc1cc(N2CCN(C)CC2)ccc1Nc1ncc2c(n1)N(C1CCC1)C(=O)N(c1c(C)cccc1C)C2 + CCOc1ccccc1-n1c(C(C)N2CCN(C(=O)COc3ccc(Cl)cc3)CC2)nc2ccccc2c1=O [erastin],0.56,0.586
Cc1ccc(/C=C2\SC(=S)N(CCCCCC(=O)Nc3ccc(C(=O)O)c(O)c3)C2=O)cc1 + CCOc1ccccc1-n1c(C(C)N2CCN(C(=O)COc3ccc(Cl)cc3)CC2)nc2ccccc2c1=O [erastin],0.715,0.638
O=c1ccc2cc(O)c(O)cc2o1 [Esculetin] + CCOc1ccccc1-n1c(C(C)N2CCN(C(=O)COc3ccc(Cl)cc3)CC2)nc2ccccc2c1=O [erastin],0.648,0.711
COc1ccc2[nH]cc(CCNC(C)=O)c2c1 [Melatonine] + CCOc1ccccc1-n1c(C(C)N2CCN(C(=O)COc3ccc(Cl)cc3)CC2)nc2ccccc2c1=O [erastin],0.585,0.693
O=C(c1ccc(-c2nc3ccc(F)cc3o2)cc1)N1CCN(C(=O)C2(O)CC2)CC1 + CCOc1ccccc1-n1c(C(C)N2CCN(C(=O)COc3ccc(Cl)cc3)CC2)nc2ccccc2c1=O [erastin],0.588,0.823
N[C@@H](Cc1c[nH]cn1)C(=O)O [histidine] + CCOc1ccccc1-n1c(C(C)N2CCN(C(=O)COc3ccc(Cl)cc3)CC2)nc2ccccc2c1=O [erastin],0.592,0.706
C=C1C[C@]2(O)O[C@@]3(CC2=C(C)C)[C@@H](C)CC[C@@H]13 [Isocurcumenol] + CCOc1ccccc1-n1c(C(C)N2CCN(C(=O)COc3ccc(Cl)cc3)CC2)nc2ccccc2c1=O [erastin],0.566,0.662
C[C@]12C=CC(=O)N[C@@H]1CC[C@@H]1[C@@H]2CC[C@]2(C)[C@@H](C(=O)Nc3cc(C(F)(F)F)ccc3C(F)(F)F)CC[C@@H]12 [Dutasteride] + CCOc1ccccc1-n1c(C(C)N2CCN(C(=O)COc3ccc(Cl)cc3)CC2)nc2ccccc2c1=O [erastin],0.573,0.596
C[C@H](CCC(=O)O)[C@H]1CC[C@H]2[C@@H]3CC[C@@H]4C[C@H](O)CC[C@]4(C)[C@H]3CC[C@]12C [Lithocholic acid] + CCOc1ccccc1-n1c(C(C)N2CCN(C(=O)COc3ccc(Cl)cc3)CC2)nc2ccccc2c1=O [erastin],0.832,0.688
CCC(=O)Nc1cccc(Oc2nc(Nc3ccc(N4CCN(C)CC4)cc3OC)ncc2Cl)c1 + CCOc1ccccc1-n1c(C(C)N2CCN(C(=O)COc3ccc(Cl)cc3)CC2)nc2ccccc2c1=O [erastin],0.255,0.795
O=c1c(O[C@@H]2O[C@H](CO)[C@@H](O)[C@H](O)[C@H]2O)c(-c2ccc(O)cc2)oc2cc(O)cc(O)c12 [Astragalin] + CCOc1ccccc1-n1c(C(C)N2CCN(C(=O)COc3ccc(Cl)cc3)CC2)nc2ccccc2c1=O [erastin],0.584,0.749

Structure (SMILES),relative cell viability (HCC1937),relative cell viability (MDA-MB-231)
C=CC[S+]([O-])C[C@H](N)C(=O)O (some centres not stated) [Alliin] + CCOc1ccccc1-n1c(C(C)N2CCN(C(=O)COc3ccc(Cl)cc3)CC2)nc2ccccc2c1=O [erastin],0.864,0.778
O=C(OC(C(F)(F)F)C(F)(F)F)N1CCC(C(O)(c2ccc3c(c2)OCO3)c2ccc3c(c2)OCO3)CC1 + CCOc1ccccc1-n1c(C(C)N2CCN(C(=O)COc3ccc(Cl)cc3)CC2)nc2ccccc2c1=O [erastin],0.53,0.546
Cc1nc2ccc(C(=O)N3CCC4(CC3)CC(=O)c3c(cnn3C(C)C)C4)cc2[nH]1 + CCOc1ccccc1-n1c(C(C)N2CCN(C(=O)COc3ccc(Cl)cc3)CC2)nc2ccccc2c1=O [erastin],0.619,0.733
CN(C(=O)n1cnc(-c2ccc[n+]([O-])c2)c1)C1CCCCC1 + CCOc1ccccc1-n1c(C(C)N2CCN(C(=O)COc3ccc(Cl)cc3)CC2)nc2ccccc2c1=O [erastin],0.427,0.613
C=C(C)[C@@H]1CC[C@]2(C)CC[C@]3(C)[C@H](CC[C@@H]4[C@@]5(C)CCC(=O)C(C)(C)[C@@H]5CC[C@]43C)[C@@H]12 + CCOc1ccccc1-n1c(C(C)N2CCN(C(=O)COc3ccc(Cl)cc3)CC2)nc2ccccc2c1=O [erastin],0.608,0.594
COc1cc(F)c(C(C)C)cc1-c1ccc(C(F)(F)F)cc1CN1C(=O)O[C@H](c2cc(C(F)(F)F)cc(C(F)(F)F)c2)[C@@H]1C [Anacetrapib] + CCOc1ccccc1-n1c(C(C)N2CCN(C(=O)COc3ccc(Cl)cc3)CC2)nc2ccccc2c1=O [erastin],0.557,0.639
CCc1ccc(N(CC(C)C)S(=O)(=O)c2ccc(OCC3CCOCC3)c(CO)c2)cc1 + CCOc1ccccc1-n1c(C(C)N2CCN(C(=O)COc3ccc(Cl)cc3)CC2)nc2ccccc2c1=O [erastin],0.508,0.604
NC(N)=NN=Cc1cccc(Cl)c1Cl [Raphin1] + CCOc1ccccc1-n1c(C(C)N2CCN(C(=O)COc3ccc(Cl)cc3)CC2)nc2ccccc2c1=O [erastin],0.556,0.558
O=C(CCCCCCCC(=O)NCCO)NCCO [Adelmidrol] + CCOc1ccccc1-n1c(C(C)N2CCN(C(=O)COc3ccc(Cl)cc3)CC2)nc2ccccc2c1=O [erastin],0.701,0.73
O=C(O)c1cccc(N=Nc2c(O)[nH]c3ccc(S(=O)(=O)NCc4ccc(F)cc4)cc23)c1 + CCOc1ccccc1-n1c(C(C)N2CCN(C(=O)COc3ccc(Cl)cc3)CC2)nc2ccccc2c1=O [erastin],0.544,0.636
CCNC1(C(N)=O)CCN(c2ncnc3c2nc(-c2ccccc2Cl)n3-c2ccc(Cl)cc2)CC1 [Otenabant] + CCOc1ccccc1-n1c(C(C)N2CCN(C(=O)COc3ccc(Cl)cc3)CC2)nc2ccccc2c1=O [erastin],0.441,0.459
COc1cccc(CNc2ccc(S(=O)(=O)Nc3nc4ccccc4s3)cc2)c1O + CCOc1ccccc1-n1c(C(C)N2CCN(C(=O)COc3ccc(Cl)cc3)CC2)nc2ccccc2c1=O [erastin],0.639,0.68
O=C(O)c1c[nH]c2cc(Cl)c(-c3ccc(C4(O)CCC4)cc3)cc12 + CCOc1ccccc1-n1c(C(C)N2CCN(C(=O)COc3ccc(Cl)cc3)CC2)nc2ccccc2c1=O [erastin],0.599,0.677
CCOc1cc(CC(=O)N[C@@H](CC(C)C)c2ccccc2N2CCCCC2)ccc1C(=O)O [Repaglinide] + CCOc1ccccc1-n1c(C(C)N2CCN(C(=O)COc3ccc(Cl)cc3)CC2)nc2ccccc2c1=O [erastin],0.711,0.566
CCC(=O)O[C@]1(C(=O)CCl)[C@@H](C)C[C@H]2[C@@H]3C[C@H](F)C4=CC(=O)C=C[C@]4(C)[C@@]3(F)[C@@H](O)C[C@@]21C [Halobetasol Propionate] + CCOc1ccccc1-n1c(C(C)N2CCN(C(=O)COc3ccc(Cl)cc3)CC2)nc2ccccc2c1=O [erastin],0.708,0.973
CSc1ccc(C(=O)/C=C/c2cc(C)c(OC(C)(C)C(=O)O)c(C)c2)cc1 [Elafibranor] + CCOc1ccccc1-n1c(C(C)N2CCN(C(=O)COc3ccc(Cl)cc3)CC2)nc2ccccc2c1=O [erastin],0.858,0.602
C[N+](C)(C)CC(O)CC(=O)[O-] (stereo not drawn) [L(-)-Carnitine] + CCOc1ccccc1-n1c(C(C)N2CCN(C(=O)COc3ccc(Cl)cc3)CC2)nc2ccccc2c1=O [erastin],0.781,0.91
O=C(Nc1ccccc1)N1CCN(c2nc(-c3ccccc3)ns2)CC1 + CCOc1ccccc1-n1c(C(C)N2CCN(C(=O)COc3ccc(Cl)cc3)CC2)nc2ccccc2c1=O [erastin],0.559,0.353
